Bioassay records (PubChem)
TCR activator – activates T cell receptor signaling; primary human leukocytes, anti-CD3, IL-2 HTRF, 48 h; Potency, µM (series often up to 9.22 µM), without a hit: at the highest dose activation of IL-2 secretion, actives largely listed as activators; 330,000 tested, under 10 active; also: % of control where 0% means no effect
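Readout: HTRF IL-2, Eu-cryptate/d2 antibody pair, 320nm excitation, 665nm emission. Stimulus: a-CD3 beads, no co-stimulation. Cells: primary human leukocytes. Exposure: 48 hr with compound.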
Tb PFK block – inhibitors of T. brucei phosphofructokinase; O15648; T. brucei PFK, ADP-Glo luminescence; Potency, µM (highest dose often 57.5 µM), inactives show at the top dose activity, negative = inhibition, usual class: inhibitors; 330,000 tested, 0.17% active;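 also: potency is read from the fitted curve at half-maximal effect; 0% = uninhibited 1x PFK enzyme wells and -100% = no-enzyme wells; nearly all actives have a fitted effect of over 60% in size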
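Luminescent ADP detection (ADP-Glo, two-step: ATP depletion then ADP-to-ATP conversion for luciferase) reported PFK activity after 45 min room-temperature reaction of 1.25 nM enzyme with 0.5 mM F6P and 0.1 mM ATP at pH 8.0.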
AT treatment – candidate therapy for ataxia-telangiectasia; 320,000 tested, 0.19% active; Potency, µM (highest dose often 57.5 µM), without a hit: at the top dose activation, hits mostly activators; F2112 A-T fibroblasts, KAP-1 phosphorylation AlphaLISA; neocarzinostatin DNA damage 30 min before lysis; also: potency is read from the fitted curve at half-maximal effect; % of control where 0% means no effect; nearly all actives have a fitted effect of over 45% in size
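hTERT-immortalized A-T patient fibroblasts (F2112), 500 cells/well in OPTI-MEM, 1% FBS, got compounds for 60 min, then NCS for 30 min at 37C. Lysates were then assayed for phospho-KAP-1 by AlphaLISA (anti-pKAP1 donor, anti-KAP1 acceptor beads), 6 hr at 25C.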
PKM2 activator – activators of human pyruvate kinase M2; P14618; purified PKM2, Kinase-Glo ATP luminescence, activation; response scale: 0% is enzyme alone, no compound; Potency, µM (highest dose often 57.5 µM), for the others: top-dose activation, hits mostly activators; 260,000 tested, 0.34% active; AID 1631; also: potency is read from the fitted curve at half-maximal effect; % is scaled to controls: 0 for no effect and ±100 for the full control effect; nearly all actives have a fitted effect of over 55% in size
Target sequence (P14618 whole entry, looked up): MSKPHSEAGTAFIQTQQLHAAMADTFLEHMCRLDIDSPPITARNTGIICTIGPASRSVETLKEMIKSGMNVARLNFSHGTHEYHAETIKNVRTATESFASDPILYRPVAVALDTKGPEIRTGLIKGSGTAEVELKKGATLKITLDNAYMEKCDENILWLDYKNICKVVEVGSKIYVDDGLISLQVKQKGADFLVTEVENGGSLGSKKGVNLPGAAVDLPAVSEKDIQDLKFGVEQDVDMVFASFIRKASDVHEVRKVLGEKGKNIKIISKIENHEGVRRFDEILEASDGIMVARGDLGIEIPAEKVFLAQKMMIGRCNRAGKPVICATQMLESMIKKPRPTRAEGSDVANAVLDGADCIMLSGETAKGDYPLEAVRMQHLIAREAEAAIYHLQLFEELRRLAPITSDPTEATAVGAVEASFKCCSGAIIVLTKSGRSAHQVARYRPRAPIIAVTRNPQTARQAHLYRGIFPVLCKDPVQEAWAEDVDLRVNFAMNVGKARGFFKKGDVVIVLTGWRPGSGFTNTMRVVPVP
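Purified hPK-M2 (>95% pure) converted ADP (0.1 mM final) to ATP with 0.5 mM PEP in 50 mM imidazole pH7.2, KCl, MgCl2, Tween 20, BSA; 1 h at room temperature. ATP detected by Kinase-Glo luminescence.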
IL-2 act – activators of IL-2 | activation, % (series mostly up to about 46 µM) | 360,000 tested, 0.065% active | IL-2 activation reporter assay, cell-based qHTS; stimulated with anti-CD3/CD4/CD28 beads; in transgenic mouse T cells; in the data active = activation above about 50%; inconclusive = mostly about 30% to 49%; also: 0% is about no effect
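Readout: EGFP and DsRed signals by fluorescent plate cytometry. Unstimulated transgenic mouse T cells received compound 60 min before antibody-bead stimulation, then incubated 18 h at 37 degrees C.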
a7 integrin act – integrin-mediated muscular dystrophy alleviation activation; alpha7betagal myoblasts, beta-gal FDG fluorescence, 48 h; Potency, µM (titrated, usually from 38.3 µM), for the others: at the highest dose activation, usual class: activators; 350,000 tested, 0.064% active; AID 624291;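 also: potency is read from the fitted curve at half-maximal effect; 100% = response of the positive control SU9516; nearly all actives have a fitted effect of over 60% in size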
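alpha7betagal+/- myoblasts (passage 13, 250/well) treated 48 h at 37C with compounds at 1:260 dilution of DMSO stock. Lysed, then beta-galactosidase activity read as FDG fluorescence (ex 480/em 540) after 30 min, with pre-read for autofluorescence.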
* = called active by the depositor; ? = inconclusive; . = not tested or not shown; [ ] = remark or other dose. Most compounds without a hit are left out; they make up all but 0.69% or so of the library. Unless noted, calls follow the shape of the dose curve; as a rule, active = well fitted curve in the direction sought with a large enough effect; inconclusive = small, poorly fitted or top-dose-only effect, or another doubt; inactive = no such curve, though single readings can be large; an effect the other way counts as inactive or inconclusive.

SMILES	TCR activator	Tb PFK block	AT treatment	PKM2 activator	IL-2 act	a7 integrin act
Cc1ccccc1NS(=O)(=O)c1ccc2[nH]cc(C(=O)NC3CCCCC3)c(=O)c2c1	.	-10.7%	-10.6%	.	.	.
Cc1ccc(S(=O)(=O)N2CCN(C(=O)Cc3ccc4c(c3)OCCO4)CC2)cc1C	-1.0%[46.1 µM]	-3.8%	10.3%	3.16µM*	-4.0	0.8%
CCCCCn1nc(C(=O)N(CC(C)C)c2c(N)n(CCCC)c(=O)[nH]c2=O)c2ccccc2c1=O	-2.0%	-0.6%	12.1%	.	-0.1	4.5%
Cc1ccc(S(=O)(=O)N2CCCN(S(=O)(=O)c3ccc(C)c(C)c3)CC2)cc1C	-6.0%	3.4%	-0.7%	2.24µM*	-0.5	0.0%
COc1ccc(C2c3c(ncn(CCN4CCOCC4)c3=N)Oc3ccc4ccccc4c32)cc1OC (configuration not stated)	5.4%	-2.0%	8.6%	20µM*	-2.0	-67.2%
CCOC(=O)CCN(C(=S)Nc1ccccc1)C1CCCCC1	-0.3%	.	.	.	0.9	-7.4%
Cn1cc(S(=O)(=O)Nc2ccc(OC(F)(F)F)cc2)c(=O)n(C)c1=O	4.5%	4.5%	12.6µM*	16.1%	0.4	2.6%
O=C(Cn1cccc1C(=O)c1ccccc1)NCCCc1ccccc1	3.0%	-1.3%	5.4%	.	-1.0	3.98µM*
C[C@@H](C(=O)Nc1ccc2ccccc2c1)[C@H]1C[C@]1(C)[C@H](NC(=O)Oc1ccc(F)cc1)c1ccccc1	.	.	.	3.4%	.	.
CN(C)C1(CN=Cc2cc(Cl)cc([N+](=O)[O-])c2O)CCCCC1	8.8%	-2.8%	0.9%	0.4%	-0.6	8.91µM*
CCNC(=S)N(CCc1c(C)[nH]c2ccc(Cl)cc12)Cc1cccnc1	-0.2%	3.7%	?	.	-0.2	2.0%
N#C/C(=C\Nc1ccc(Cl)cn1)S(=O)(=O)c1ccccc1	-3.4%	-2.1%	-1.7%	15.8µM*	0.2	28.0%
CC(C)N(C(=O)Nc1ccc2nsnc2c1)C(C)C	-2.0%	-30.6%	31.6µM*	-2.0%	0.3	-3.5%
CCCCNC(=O)C(c1ccc(OCC(=O)OC)c(C(=O)OC)c1)N(CCC1=CCCCC1)C(=O)CCCCCN1C(=O)NC(c2ccc(-c3ccccc3)cc2)C(C(=O)OCc2ccccc2)=C1C (configuration not stated)	.	.	.	-4.0%	.	.
CNC(=S)N(CCO)Cc1cc2cc3c(cc2[nH]c1=O)OCO3	-3.2%	4.2%	-20.0%	.	-3.1	7.7%
CN(C)/C(Cn1cncn1)=C1/N=C(c2c(F)cccc2F)OC1=O	-2.0%	-5.4%	11.8%	25.1µM*	-2.7	17.7%
CC(=O)N1C2(C=CC1(C)C(=O)NCc1cc(F)cc(C(F)(F)F)c1)CCCCC2 (configuration not stated)	.	.	.	3.3%	.	.
O=C(O)/C=C/c1cn(Cc2ccccc2)nc1-c1ccc(Cl)cc1	-11.1%	-1.0%	0.7%	-41.7%	-0.7	5.1%
Cc1cc(=O)[nH]c(SCc2cn3ccccc3n2)n1	2.0%	-3.4%	-0.2%	14.1µM*	0.6	-10.4%
COCCNS(=O)(=O)c1ccc2c(c1)C(=NO)c1cc(S(=O)(=O)NCCOC)ccc1-2	-2.2%	0.2%	-10.1%	10µM*	-4.4	3.3%
CC(C)(C)NC(=O)NC(=O)CSc1ncc(C(F)(F)F)cc1Cl	-2.4%	-2.9%	-1.7%	-0.3%	-1.2	-20.7%[7.66 µM]
C[C@@H]1C[C@@H]2OC(=O)[C@]3(C)[C@H]2[C@@H](OC3(C)O)[C@]2(C)C(=O)C=C[C@H]12 (some centres not stated)	0.1%	4.6%	39.8µM*	-1.9%	1.7	-7.4%
C=CCc1cccc(CNc2nc3ccccc3n2C(C)C)c1O	.	3.2%	3.6%	31.6µM*	-3.3	-39.3%
CCC(=O)Nc1cccc(C2=NN(c3ccccc3)C(c3ccc(OC)cc3)C2)c1 (configuration not stated)	7.5%	3.6%	22.4µM*	.	-0.2	2.2%
COc1ccc(-n2c(C)c(C)c3c(NCCN(C)C)ncnc32)cc1	-6.2%	0.1%	7.08µM*	.	4.9	-63.5%
SMILES	TCR activator	Tb PFK block	AT treatment	PKM2 activator	IL-2 act	a7 integrin act
CCOC(=O)c1c(-c2cccs2)csc1NC(=O)COC(=O)c1c(C)noc1C	-0.8%	1.5%	4.4%	14.1µM*	-2.1	6.8%
COC(=O)N(C)C[C@@H]1OCc2cnnn2CCCC(=O)N([C@H](C)CO)C[C@@H]1C	.	.	.	.	-0.6	-5.6%
COC(=O)c1c(-c2ccc(N(C)C)cc2)sc2ccc(OC)cc12	3.7%	3.6%	25.1µM*	.	0.1	0.0%
Cc1nn(C)c(N)c1[N+](=O)[O-]	9.3%	-1.5%	-0.8%	?	-0.3	?
CC(=O)Nc1ccc(NC(=O)CSc2nnnn2-c2ccc(F)cc2)cc1	1.5%	-4.8%	3.16µM*	.	0.6	0.0%
COC(=O)C1=C(C(=O)OC)[C@@H]2N(C)c3ccc(OC)cc3[C@@]23C[C@@H](C(=O)OC)N(S(=O)(=O)c2ccc(C(F)(F)F)cc2)C3=N1	.	.	.	-0.6%[11.5 µM]	.	.
COC(=O)c1ccc(C(NC(=O)OCc2ccccc2)/C(=C/[C@@H](C)C(=O)N(C)C)c2cccnc2)cc1 (some centres not stated)	.	.	.	0.2%	.	.
Cn1c(SCc2ccc(Br)cc2)nc2c(c1=O)SCC2	2.0%	-4.9%	0.8%	12.8%	-1.1	10.8%
Cc1ccc(C)c(OCC(=O)N/N=C/c2c(C)nn(-c3ccccc3)c2Cl)c1	.	-0.3%	-2.1%	9.3%	.	.
Cn1c(CSc2nnc(SCc3ccccc3)s2)nc2ccccc21	1.1%	-5.7%	5.1%	17.8µM*	1.3	13.2%[7.66 µM]
CCCCn1c(C)cc2c(c1=O)C1O[C@](c3ccc(OC)cc3)(Cc3cc(OC)c(OC)cc31)O2	.	1.1%[11.5 µM]	-5.0%[11.5 µM]	1.2%[11.5 µM]	.	.
COC(=O)C[C@H]1c2ccccc2C2=C(C[C@@H](C)[C@H]3C(=O)N(c4ccccc4)C(=O)[C@@H]23)N1C(=O)OC	.	.	.	-7.4%[11.5 µM]	.	.
CCN(CC)CCNc1nc(-n2nc(C)cc2C)nc2sc3c(c12)CC(C)(C)OC3	3.7%	4.4%	35.5µM*	1.3%	0.7	-27.5%
CC(C)NC(=O)NC(=O)CSc1ncc(C(F)(F)F)cc1Cl	-0.6%	-4.2%	12.5%	14.1µM*	-1.6	5.0%
COC(=O)[C@@]1(Cc2ccccc2)[C@H]2c3cc(C(=O)N(C)C)n(Cc4c(CO)[nH]cc(C)c4=O)c3C[C@H]2CN1C(=O)c1ccccc1	.	.	.	-2.0%	.	.
COc1ccc(OCCCn2ccnc2)cc1	5.9%	-3.6%	3.16µM*	.	-0.2	1.2%
COc1ccc(S(=O)(=O)N(C)c2ccc(C(=O)NCc3ccco3)cc2)cc1	14.4%	1.8%	20.5%	12.6µM*	0.4	-19.4%
CCCCC[C@]12Cc3cc(OC)c(OC)cc3C(O1)c1c(cc(C)n(-c3ccccc3)c1=O)O2	.	-3.9%[11.5 µM]	-1.1%[11.5 µM]	0.6%[11.5 µM]	.	.
O=S(=O)(Nc1ccc(-n2cccc2)cc1)c1ccccc1	-3.1%	-5.4%	-4.8%	15.8µM*	-4.3	15.4%
Cc1nn(CCC(=O)N2CCN(S(=O)(=O)c3ccc(Cl)cc3)CC2)c(C)c1C	4.3%	3.6%	1.6%	22.4µM*	0.1	-12.5%
